Rows were chosen to be rich in hits. Some 1.1% of all compounds tested hit in one or more screens of this group.
Anesthetic bind – candidate novel general anesthetic via apoferritin binding; apoferritin/1-aminoanthracene competitive binding, fluorescence; Potency, µM (titrated, usually from 77.5 µM), for the others: at the top dose activity change, negative = displacement, actives largely listed as inhibitors; 350,000 compounds, 0.074% hits; P02791; also: % is scaled to controls: 0 for no effect and ±100 for the full control effect; nearly all actives have a fitted effect of over 20% in size
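Steps: apoferritin (10 uM) was premixed with half-saturated 1-AMA in PBS, compounds were pin-transferred, plates stood 10 min at room temperature, fluorescence was read at 380/535 nm, and curves were fitted with a Hill equation.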
GRP78 ERSR act – ER stress response induction in glioma | U87-MG GRP78 promoter luciferase reporter, 16 h | Potency, µM, for the others: at the highest dose activation, most hits filed as activators | 420,000 compounds, 0.02% hits; also: series mostly up to about 76 µM; % of control where 0% means no effect; nearly all actives have a fitted effect of over 35% in size
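ERSR induction read as luciferase luminescence (Bright-Glo, 10 min at room temperature) in stably transfected human U87-MG glioma cells exposed to compounds for 16 h, using GRP78 as sensor.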
Chronic BCR inh – inhibitors of chronic active B-cell receptor signaling; Potency, µM (series often up to 46.1 µM), without a hit: at the top dose activity change, negative = inhibition, hits mostly inhibitors; ABC-DLBCL IkBa-CBG/CBR reporter, luminescence ratio, 4 h; 340,000 compounds, 0.05% hits; active = well fitted inhibition curve with a large enough effect in the signal ratio, with a control signal flat, not every such curve was filed as active; inconclusive = small, poorly fitted or top-dose-only effect, or effect the other way, or a change in a side signal; the % refers to the signal ratio;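 also: plate controls were basal doxycycline-induced cells for no effect and cells given 10 µM MG132 for full effect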
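Concentration-response series (up to 46 uM) were applied to TMD8 dual-reporter cells for 4 h at 37C with doxycycline. Green/red ratio, after filter-overlap correction, defined %Activity; red signal alone was normalised to basal cells and zero luminescence.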
12-LOX inh – ALOX12 (human) lipoxygenase inhibition; Potency, µM (titrated, usually from 108 µM), for the others: at the top dose activity change, negative = inhibition, actives largely listed as inhibitors; P18054; purified 12hLO, xylenol orange hydroperoxide absorbance; 580,000 compounds, 1.1% hits; also: % is scaled to controls: 0 for no effect and ±100 for the full control effect
Target sequence (P18054 whole entry, looked up): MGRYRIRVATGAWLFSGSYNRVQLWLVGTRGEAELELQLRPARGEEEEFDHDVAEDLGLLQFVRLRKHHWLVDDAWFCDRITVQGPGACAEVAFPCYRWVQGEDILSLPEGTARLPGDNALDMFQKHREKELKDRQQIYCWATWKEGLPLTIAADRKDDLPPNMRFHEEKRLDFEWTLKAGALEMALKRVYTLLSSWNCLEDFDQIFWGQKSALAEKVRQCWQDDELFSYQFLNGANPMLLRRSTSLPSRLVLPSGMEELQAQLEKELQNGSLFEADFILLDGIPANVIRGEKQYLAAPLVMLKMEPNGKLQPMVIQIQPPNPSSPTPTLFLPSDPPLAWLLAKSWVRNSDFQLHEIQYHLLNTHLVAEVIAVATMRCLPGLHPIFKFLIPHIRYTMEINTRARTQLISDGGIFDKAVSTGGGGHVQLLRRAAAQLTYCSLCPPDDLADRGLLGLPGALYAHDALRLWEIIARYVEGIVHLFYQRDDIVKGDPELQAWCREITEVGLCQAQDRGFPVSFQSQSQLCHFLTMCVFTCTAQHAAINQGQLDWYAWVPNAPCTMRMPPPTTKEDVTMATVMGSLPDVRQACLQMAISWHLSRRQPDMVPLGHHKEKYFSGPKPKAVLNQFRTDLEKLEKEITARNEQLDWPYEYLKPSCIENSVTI
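Hydroperoxide product was detected by ferrous iron/xylenol orange as the 573 to 405 nm absorbance ratio. Arachidonic acid at 40 uM (final) was turned over for 30 min at room temperature by 150 nM human 12hLO, pH 7.0 Hepes buffer, after 15 min compound preincubation.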
* = called active by the depositor; ! = a repeat was not active; [ ] = remark or other dose. Unless noted, calls follow the shape of the dose curve; as a rule, active = well fitted curve in the direction sought with a large enough effect; inconclusive = small, poorly fitted or top-dose-only effect, or another doubt; inactive = no such curve, though single readings can be large; an effect the other way counts as inactive or inconclusive. Potency is read from the fitted curve at half-maximal effect.

CCc1nnc(NC(=O)C(CC)CC)s1 was read as Anesthetic bind -9%, GRP78 ERSR act 0%, Chronic BCR inh 8% and 12-LOX inh 1%.
COc1cccc(C2=Cc3ccc(F)cc3C(CC(C)=O)N2c2ccc(C#CC3(O)CCCCC3)cc2)c1 (configuration not stated) was read as 12-LOX inh 16µM*.
Screening COc1ccc(C(=O)NCC(=O)OCC(=O)c2ccc3c(c2)OCCO3)cc1 returned Anesthetic bind 13µM*, GRP78 ERSR act -1%, Chronic BCR inh -31% and 12-LOX inh 5%.
CC(C)C[C@H]1CNC(=S)N1C[C@H]1CCCN1C[C@H](Cc1ccccc1)N1C[C@H](Cc2ccc(O)cc2)N(CC2CCCCCC2)C1=S was read as GRP78 ERSR act 3% and 12-LOX inh 40µM*.
CC[C@H]1OC(=O)[C@H](C)[C@@H](O[C@H]2C[C@@](C)(OC)[C@@H](O)[C@H](C)O2)[C@H](C)[C@@H](O[C@@H]2O[C@H](C)C[C@H](N(C)C)[C@@H]2O)[C@](C)(OC)C[C@@H](C)C(=O)[C@H](C)[C@@H](O)[C@]1(C)O was read as 12-LOX inh -9%[57.4 µM].
For CCC(=O)N1c2ccccc2NC2=C(C(=O)CC(c3ccco3)C2)C1c1ccco1 (configuration not stated) the results were Anesthetic bind -15%, GRP78 ERSR act -4%, Chronic BCR inh 5% and 12-LOX inh 0%.
Screening Cc1ccc(/C(C#N)=C\c2cccn2C)cc1 returned 12-LOX inh 45µM*.
Screening CN1CCN(C(c2ccccn2)c2cc(Cl)c3cccnc3c2O)CC1 (configuration not stated) returned Anesthetic bind -19%, GRP78 ERSR act -2%, Chronic BCR inh 7.1µM* and 12-LOX inh inconclusive.
`Cc1ccc(S(=O)(=O)/N=C(/Nc2ccc([N+](=O)[O-])cc2)c2ccccc2)cc1` gave Anesthetic bind -12%, GRP78 ERSR act -2%, Chronic BCR inh inconclusive and 12-LOX inh 45µM*.
Screening O=S(=O)(Nc1nc2ccccc2nc1Nc1ccc(F)cc1)c1cccc2nsnc12 returned 12-LOX inh 1%.
`CC(C)CC1C(=O)N(Cc2cn(Cc3ccco3)nn2)CCS(=O)(=O)N1Cc1ccc(-c2cccc(CO)c2)cc1` (configuration not stated) gave GRP78 ERSR act -2% and 12-LOX inh 22µM*.
For COC1=C(Br)C(=O)c2ncccc2C1=O the results were GRP78 ERSR act -13% and 12-LOX inh 25µM*.
For S=C(NCCSCc1ccc(Cl)cc1)Nc1ccccc1 the results were Anesthetic bind -11%, GRP78 ERSR act -5%, Chronic BCR inh -8% and 12-LOX inh 45µM*.
Screening CCCc1ccc(C(=O)/C(C#N)=C\c2cn[nH]c2C(C)(C)C)cc1 returned 12-LOX inh -12%.
Screening O=C(/C=C/c1ccc(O)c(O)c1)c1ccccc1O returned Anesthetic bind inconclusive, GRP78 ERSR act inconclusive, Chronic BCR inh inconclusive and 12-LOX inh 7.1µM*.
For O=c1cc(N2CCOCC2)oc2c(-c3cccc(F)c3)nccc12 the results were 12-LOX inh 1%[176 µM].
`O=C(COC(=O)c1ccc(O)cc1O)NC1CCCCCC1` gave GRP78 ERSR act 4%, Chronic BCR inh inconclusive and 12-LOX inh 290%.
`Cc1cccc(Nc2n[nH]c(=S)s2)c1C` gave Anesthetic bind inconclusive, GRP78 ERSR act -2%, Chronic BCR inh inconclusive and 12-LOX inh 6.3µM*.
Screening Cc1cccc(C(=O)NC(=S)NNC(=O)COc2ccc(Cl)cc2)c1 returned Anesthetic bind inconclusive, GRP78 ERSR act 2%, Chronic BCR inh inconclusive and 12-LOX inh 35µM*.
CC(C(=O)N1CCCCC1)N1CCN(S(=O)(=O)c2ccc(Cl)cc2)CC1 (configuration not stated) was read as GRP78 ERSR act -6%, Chronic BCR inh -3% and 12-LOX inh 1µM*.
Screening CC(C)Sc1nc(N2CCOCC2)c2c(c1C#N)CCCC2 returned 12-LOX inh 5%.
For Cn1c(N)c(-c2csc(NC3CC3)n2)c(=O)n(C)c1=O the results were 12-LOX inh 7.9µM*.
Cc1cc(-c2nsc(=O)o2)c(S(C)(=O)=O)s1 was read as Anesthetic bind 0%, GRP78 ERSR act 2%, Chronic BCR inh 2% and 12-LOX inh 8.9µM*.
Clc1ccc(-c2cnc(CN3CCN(c4ccccc4)CC3)o2)cc1 was read as 12-LOX inh -1%.
CC1CN(c2ccccc2)NC1=O (configuration not stated) was read as Anesthetic bind -9%, GRP78 ERSR act 2%, Chronic BCR inh 0% and 12-LOX inh 28µM*.
`CC1CCN(C(CNC(=O)c2ccccc2SC(F)F)c2cccs2)CC1` (configuration not stated) gave 12-LOX inh 32µM*.
For CCCCN(Cc1ccccc1)c1ccc(C(=O)O)cc1NS(=O)(=O)c1ccc(C(C)=O)cc1 the results were 12-LOX inh 5.6µM*.
O=C(NC1CCCC1)C1=Cc2cc(Br)ccc2OC=C1 was read as 12-LOX inh 27%.
Screening C=CCNC(=O)c1cc(-c2ccc(OCC)cc2)nc2ccccc12 returned 12-LOX inh 31%.
`Cc1cccnc1NC(=O)CN1C(=O)COc2ccc(Cl)cc21` gave Anesthetic bind -5%, GRP78 ERSR act 0%, Chronic BCR inh inconclusive and 12-LOX inh 13µM*.
For COc1ccc(C(=O)NC(=S)Nc2cccc3cc(O)ccc23)cc1OC the results were Anesthetic bind -16%, GRP78 ERSR act -3%, Chronic BCR inh -3% and 12-LOX inh 10µM*.
For COc1ccc(-c2nc(C(=O)N3CCOCC3)nn2-c2ccccc2Cl)cc1 the results were 12-LOX inh -11%.
Nc1nc(-c2ccc(Cl)cc2)nn1C(=O)c1ccc(Cl)cc1 was read as 12-LOX inh 0%.
CC(NC(=O)CCNC(=O)C1CCCC1)c1ccccc1 (configuration not stated) was read as 12-LOX inh -9%.
`CCCCNC(=S)NCc1ccc2[nH]c(C)cc2c1` gave Anesthetic bind -9%, GRP78 ERSR act 2%, Chronic BCR inh 5% and 12-LOX inh inconclusive.
Brc1cccc[n+]1CCC[n+]1ccccc1Br was read as GRP78 ERSR act -2%.
Screening C=CCOc1ccc(/C(O)=C2\C(=O)C(=O)N(CCCOC)C2c2ccc(O)c(OC)c2)cc1 (configuration not stated) returned Anesthetic bind -17%, GRP78 ERSR act -2%, Chronic BCR inh 0% and 12-LOX inh inconclusive.
Cc1ccc(C(=O)N2CCC3(CC2)N(c2ccccc2)C(=O)CS3(=O)=O)c(C)c1 was read as 12-LOX inh 14%.
For CC(C)NC(=O)NC1=C(C#N)C(C)(C)Cc2ccccc21 the results were 12-LOX inh 12%.
`S=C(NCCc1ccccc1)N/N=C/c1cccc(Cl)c1Cl` gave Anesthetic bind -3%, GRP78 ERSR act -5%, Chronic BCR inh 20% and 12-LOX inh 50µM*.
`O=C(Nc1ccnn1C1CCN(Cc2ccc(-c3ccco3)cc2)CC1)C1CC1` gave 12-LOX inh 11µM*.
CCc1ccc(C2CC(=O)N3CN(c4ccccc4)CSC3=C2C#N)cc1 (configuration not stated) was read as Anesthetic bind inconclusive, GRP78 ERSR act -6%, Chronic BCR inh -3% and 12-LOX inh inconclusive.
Screening CCCCC1CCC(C(=O)NC(C(=O)O)C(C)C)CC1 (configuration not stated) returned 12-LOX inh 6%.

Bioassay records as filed in PubChem.
